# Experimental data taken from PubChem BioAssay (NCATS).
# Results filed as inconclusive are left out. The source made the active and inactive calls. Calls come from the whole dose curve; as a rule, active = well fitted cell-killing curve with a large enough effect; inconclusive = small, poorly fitted or top-dose-only effect, or effect the other way; inactive = flat fitted curve, though single readings scatter.
# Assay: MultiTox-Fluor Cytotoxicity Assay - LYMP1-001 - Dead Cells (AID 946);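 for cytotoxicity (dead cells): 0% = DMSO and 100% = tetraoctylammonium bromide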
# Details: LYMP1-001 lymphoblastoid cells, dead-cell protease fluorescence; series mostly up to 92.2 µM; cytotoxicity (dead cells): at the top concentration
# Description: NIH Chemical Genomics Center [NCGC]
# NIH Molecular Libraries Screening Centers Network [MLSCN]
# National Institutes of Environmental Health Sciences [NIEHS]
# National Toxicology Program [NTP]
# We have developed a 1536-well cell-based assay for quantitative high throughput screening (qHTS) against a number of cell lines to determine in vitro cytotoxicity of small molecules. This particular assay uses a human lymphoblastoid cell line (LYMP1-001) purchased from Coriell Institute for Medical Research.
# NCGC Assay Protocol Summary:
# The MultiTox-Fluor Cytotoxicity Assay (Promega) is a homogeneous method to simultaneously measure the relative number of live and dead cells in culture by detecting changes in cell membrane integrity. There are two fluorogenic peptide substrates in the assay reagent. Viable cells are determined when the cell-permeant substrate (GF-AFC) enters the cell and is cleaved by protease from live cells resulting in liberated fluorophore. This live-cell protease activity restricted to viable cells is proportional to cell number. The dead cells are determined by using fluorogenic cell-impermeant peptide substrate (bis-AAF-R110) which cleaved by dead cell proteases leaking from damaged cell membrane.
# Using the MultiTox-Fluor Cytotoxicity Assay, the relative number of dead cells was measured in the lymphoblastoid cell line with complete culture medium following compound treatment for 16 hours. The assay was performed in opaque black Kalypsys 1536-well plates. In the screen, tetraoctylammonium bromide was used as positive control. Library compounds were measured for their ability to cause acute toxicity in the cell line, as reflected by an increase in dead cell protease activity, in a concentration-dependent manner. Data were normalized to the controls for basal activity (DMSO only) and 100% stimulation (15 uM tetraoctylammonium bromide). AC50 values were determined from concentration-response data modeled with the standard Hill equation.
# qHTS protocol for MultiTox-Fluor Cytotoxicity assay
# [Step] [Parameter] [Value] [Description]
# 1. Reagent; 5 uL; 2500 lymphoblastoid cells/well
# 2. Time; 5 hr; 37 C incubation
# 4. Controls; 23 nL; Tetraoctylammonium bromide 6.4pM to 92 uM
# 5. Time; 16 hr; 37 C incubation
# 6. Reagent; 5 uL; MuliTox-Fluor Assay reagent
# 7. Time; 60 min; Room Temperature
# 8. Detection; dead-cell fluorescence (Ex/Em=485/520); EnVision plate reader
# Keywords: cytotoxicity, lymphoblastoid cell line, fluorescence, NTPHTS, NTPHTS_NCGC, NIEHS, EPA, DSSTox, MLSMR, MLSCN, NIH Roadmap, qHTS, NCGC
# Potency is the fitted concentration of half-maximal effect.
Structure (SMILES),Potency,cytotoxicity (dead cells)
COc1ccccc1O,inactive,–
O=C1O[C@H]([C@@H](O)CO)C(O)=C1O,–,-13.6% (inactive)
NC(=O)N/N=C/c1ccc([N+](=O)[O-])o1,–,5.97% (inactive)
Cc1cc2nc3c(=O)[nH]c(=O)nc-3n(C[C@H](O)[C@H](O)[C@H](O)CO)c2cc1C,39.8 µM (active),–
O=C1c2c(O)cccc2Cc2cccc(O)c21,–,-16% (inactive)
NCCNCCNCCNCCN,–,0.708% (inactive)
NC(=O)c1ncn([C@@H]2O[C@H](CO)[C@@H](O)[C@H]2O)n1,–,-1.84% (inactive)
CCCCOC(=O)c1ccc(O)cc1,–,-10.5% (inactive)
NCCNCCNCCN,–,-13.7% (inactive)
Cc1c(O)cccc1C(=O)N[C@@H](CSc1ccccc1)[C@H](O)CN1C[C@H]2CCCC[C@H]2C[C@H]1C(=O)NC(C)(C)C,31.6 µM (active),–
Oc1cccc(O)c1,–,7.37% (inactive)
CC12CCC(CC1)C(C)(C)O2,–,0.484% (inactive)
[Cl][In]([Cl])[Cl],–,1.74% (inactive)
CC1(C)[C@@H]2CC[C@@]1(C)C(=O)C2,–,-7.58% (inactive)
CCCCCCCCCCCCOS(=O)(=O)O,inactive,–
Cc1cc(CC(=O)O)n(C)c1C(=O)c1ccc(Cl)cc1,–,-4.02% (inactive)
Nc1ccc(S(=O)(=O)Nc2nccs2)cc1,–,-13.1% (inactive)
C[C@]12C[C@H](O)[C@H]3[C@@H](CCC4=CC(=O)CC[C@@]43C)[C@@H]1CC[C@@H]2C(=O)CO,–,16.4% (inactive)
